Hits are enriched below; roughly 3.9% of the tested compounds scored in any of these assays.
Platelet DG rel = platelet dense granule release activity. human platelet-rich plasma, SFLLRN dense granule ATP release, luminescence. inhibition, %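 (compounds screened at 7.5 µM in platelet-rich plasma)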. 300,000 tested, 0.22% active;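 active = mean replicate score, as percent of positive control, at or above 50; inconclusive = mean below 50 but at least one replicate at or above 50; inactive = mean and every replicate below 50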
TPT1 inhibitor = C. albicans TPT1 enzyme inhibition | 300,000 tested, 0.81% active | recombinant caTPT1, FP RNA substrate dephosphorylation | AID 1962 | inhibition, % at 5 µM;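 active = inhibition above the mean of all tested compounds plus 3 SD, set per screening campaign, cut at about 24% in these data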;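 also: plate controls were DMSO alone for no effect and ferristatin control at 100 nM for full effect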
WT yeast gro inh = growth inhibition of WT yeast, mitochondrial fusion screen | mitochondrial fusion phenotypic screen, WT strain | 190,000 tested, 2.1% active | inhibition, % at 10 µM; in the data active = inhibition above about 58%; tested in S. cerevisiae
PHOSPHO1 block = inhibitors of human PHOSPHO1 phosphatase | Q8TCT1 | inhibition, % at 13.3 µM | recombinant PHOSPHO1, absorbance phosphatase assay | 290,000 tested, 1.1% active; in the data active = inhibition above about 60%
Target sequence (Q8TCT1 whole entry, looked up): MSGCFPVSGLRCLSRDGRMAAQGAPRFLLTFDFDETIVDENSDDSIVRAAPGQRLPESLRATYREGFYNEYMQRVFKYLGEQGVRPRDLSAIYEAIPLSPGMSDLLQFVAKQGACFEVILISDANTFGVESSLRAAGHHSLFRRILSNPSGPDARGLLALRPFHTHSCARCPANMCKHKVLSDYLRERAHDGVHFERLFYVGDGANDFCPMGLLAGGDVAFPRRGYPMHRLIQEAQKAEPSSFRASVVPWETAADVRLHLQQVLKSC
Rtt109 Vps75 = blocks Candida albicans Rtt109/Vps75 acetyltransferase activity; Q5AAJ8; purified Rtt109/Vps75, ThioGlo CoA-SH fluorescence, 4 h; inhibition, % at 34.9 µM; 330,000 tested, 0.16% active; AID 540336;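 active = inhibition of at least 50% in every replicate; inconclusive = best replicate reaches 50% inhibition but some replicates fall short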
Target sequence (Q5AAJ8 whole entry, looked up): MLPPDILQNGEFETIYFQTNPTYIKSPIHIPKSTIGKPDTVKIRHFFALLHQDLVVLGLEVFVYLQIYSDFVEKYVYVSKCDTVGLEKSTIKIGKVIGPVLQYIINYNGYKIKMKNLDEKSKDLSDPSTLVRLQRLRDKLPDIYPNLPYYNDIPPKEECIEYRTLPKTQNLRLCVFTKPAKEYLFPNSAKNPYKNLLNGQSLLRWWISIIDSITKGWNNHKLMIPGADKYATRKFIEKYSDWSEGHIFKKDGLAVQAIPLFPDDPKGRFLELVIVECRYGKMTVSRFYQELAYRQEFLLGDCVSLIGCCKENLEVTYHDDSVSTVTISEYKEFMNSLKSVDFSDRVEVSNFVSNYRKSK
SKKanGAS inh = blocks kanamycin growth of S. pyogenes SKKanGAS strain; BacTiter-Glo, 6 h; inhibition, % at 7.5 µM; 300,000 tested, 1.3% active; AID 1662;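 active = mean replicate score, as percent of positive control median, at least 50; inconclusive = mean below 50 but one replicate at or above 50; inactive = mean and every replicate below 50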;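 also: strain carries kanamycin resistance gene driven by streptokinase promoter and grows in 40 µg/ml kanamycin; loss of luminescence reflects streptokinase promoter inhibition or plain growth inhibition; 0% = median of DMSO wells and 100% = positive control at its reference dose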
caTPT1 confirm = confirmation of Candida albicans TPT1 inhibitors; shares compounds with TPT1 inhibitor; recombinant caTPT1, fluorescence polarization, RNase T1 coupled; inhibition, % at 5 µM; 2,400 tested, 74% active; AID 2149;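 active = inhibition above the primary screen limit, the mean inhibition of all tested compounds plus 3 SD, cut at about 25% in these data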
RNase T1 counter = blocks Aspergillus oryzae RNase T1, a TPT1 counter-screen | shares compounds with TPT1 inhibitor | 2,400 tested, 83% active | AID 2153 | inhibition, % at 5 µM | RNase T1 cleavage, fluorescence polarization, 1536-well;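 active = inhibition above the solvent-only control well mean plus 3 SD, limit set per screening run, cut at about 23% in these data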;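 also: plate controls were DMSO wells with enzyme for no effect and wells without RNase T1 for full effect; inhibitors block cleavage so intact labeled substrate keeps polarization high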
* marks the source's active call; other numbers are inactive results; ? = inconclusive; . = not tested or not shown; + = active, no number.

SMILES	Platelet DG rel	TPT1 inhibitor	WT yeast gro inh	PHOSPHO1 block	Rtt109 Vps75	SKKanGAS inh	caTPT1 confirm	RNase T1 counter
Nc1c(C(=O)Nc2ccc(S(=O)(=O)N3CCCC3)cc2)sc2nc3cc4c(cc3cc12)CCC4	-2.5	38.6*	4.5	-2.4	13.8	7.2	24.8*	34.4*
CCCn1c(N)c(N(CCOC)C(=O)CSc2cc(C)c3cccc(C)c3n2)c(=O)[nH]c1=O	.	.	.	.	-13.1	.	.	.
Cc1c(O)c2c3c(cccc3c1O)C(=O)N(c1ccccc1)C2=O	21.7	39.2*	23.1	-3.4	-4.0	18.2	27.4*	39.7*
NNC(=O)CNC(c1ccccc1)c1cc(Br)ccc1NC(=O)c1cccc(Cl)c1 (centres undefined)	2.0	2.6	30.0	-11.4	-11.8	27.2	.	.
O=C(/C=C/c1ccc([N+](=O)[O-])cc1)/C=C/c1ccco1	-6.5	26.8*	.	16.0	-6.7	6.8	24.1	31.4*
COc1cccc(C2=CC(c3ccc(N(C)C)cc3)n3nnnc3N2)c1 (centres undefined)	-2.7	28.5*	16.4	63.2*	2.4	20.7	11.4	16.7
CCOCCCNC(=O)CCn1nc(-c2ccc(Cl)cc2)ccc1=O	-1.3	-1.1	.	-7.1	-3.2	-0.6	.	.
Cc1nc(NC(=O)c2ccco2)sc1-c1csc(Nc2ccc(Cl)cc2)n1	2.3	-3.7	50.7	7.2	-1.2	26.8	.	.
CN=c1scc(-c2ccc(Br)cc2)n1C	5.1	-6.1	-7.2	4.4	-17.0	-6.5	.	.
CN1CCN(c2nc(Nc3cccc(C(F)(F)F)c3)nc(N3CCOCC3)n2)CC1	-0.8	1.0	6.8	35.8	5.4	-0.9	.	.
Cc1ccc(-n2c(C)n[nH]c2=S)cc1C	-6.2	3.3	5.3	-13.9	14.3	-14.5	.	.
N#C/C(=C/c1ccc(N2CCCCC2)o1)C(=O)Nc1ccc2ccccc2c1	-2.7	.	19.7	0.0	.	33.4	.	.
CCCCN1C(=O)c2cccc3cc(O)cc(c23)C1=O	8.6	37.3*	.	.	-3.8	21.4	42.0*	47.9*
Cc1ccc(C(CC(=O)N2CCOCC2)c2ccco2)cc1 (centres undefined)	-2.6	0.6	-11.1	9.7	2.6	-2.5	.	.
N#CC(=C1N=c2ccccc2=N1)c1c(O)[nH]c2ccccc12	.	.	1.1	32.5	.	.	.	.
COc1ccccc1/C=N/NC(=O)CSc1ccc2ccccc2n1	1.9	2.6	.	-2.4	.	1.4	.	.
Cc1ccc2nc(/C(C#N)=C/c3ccc(-c4cccc([N+](=O)[O-])c4)o3)[nH]c2c1	.	76.2*	0.6	0.6	0.5	.	65.4*	74.0*
COc1ccc(-n2cccc2C=O)cc1	4.6	3.6	-14.9	4.1	0.7	0.2	.	.
COc1ccccc1-c1n[nH]c(=S)n1N	5.6	2.6	7.8	-6.8	-6.0	-0.4	.	.
COc1ccc(N/C=C\C(=O)c2ccc(Br)cc2)cc1OC	3.2	33.6*	-6.0	3.2	-0.7	-4.5	50.0*	60.0*
COC(=O)c1ccc(N(CC(=O)NC2CCCCC2)C(=O)CNC(=O)c2ccco2)cc1	-6.4	2.2	.	31.9	-8.5	-18.2	.	.
N#Cc1c(-c2ccccc2)nc(SCc2cccc(Cl)c2)[nH]c1=O	-6.0	0.6	.	42.2	5.8	?	.	.
CN1CCN(S(=O)(=O)c2cccc(C(=O)Nc3sc4c(c3-c3nc5ccccc5[nH]3)CCCC4)c2)CC1	2.5	32.9*	4.5	-12.5	-6.5	28.7	34.8*	48.0*
Cc1ccc(Cl)cc1NC(=S)N(Cc1cccs1)C1CCCC1	-2.0	-3.9	22.1	-14.5	-0.6	7.2	.	.
CCOC(=O)c1sc(NC(=O)CSc2nc(C)cc(C)c2C#N)c(C#N)c1C	.	2.0	-4.1	16.2	-19.4	1.2	.	.
SMILES	Platelet DG rel	TPT1 inhibitor	WT yeast gro inh	PHOSPHO1 block	Rtt109 Vps75	SKKanGAS inh	caTPT1 confirm	RNase T1 counter
c1csc(-c2nn3c(-c4ccncc4)nnc3s2)c1	.	.	.	-36.1	.	.	.	.
COCCNc1nc(-c2cc(C)n(CCc3ccc(OC)cc3)c2C)cs1	-4.4	48.0*	6.8	-0.6	15.8	-5.2	10.3	16.3
Cc1ccc(/C=C2\SC(=S)N(NS(=O)(=O)c3ccc(C)cc3)C2=O)cc1	-1.3	3.9	.	-23.5	-5.2	9.7	.	.
CCOC(=O)c1c(CC(C)C)csc1/N=C/C1C(=O)CCCC1=O	-0.2	126.2*	-1.4	24.4	5.0	11.6	14.6	20.0
COC(=O)/C=c1/s/c(=C(\C#N)C(=O)NCc2ccco2)n(-c2ccc(C)cc2)c1=O	9.2	82.2*	-16.6	27.3	6.1	-1.4	19.6	27.3*
CS(=O)(=O)/C(C#N)=C\c1cnc(S(=O)(=O)c2ccccc2)s1	13.6	35.2*	.	.	.	34.3	6.1	11.6
COc1cc(/C=C/c2ccc3cccc([N+](=O)[O-])c3n2)ccc1OCC(=O)O	6.1	0.8	-29.4	1.5	27.4	10.0	.	.
N#C/C(=C/c1ccc(N2CCOCC2)o1)C(=O)NC1CCCCC1	1.0	156.1*	1.5	22.0	1.0	-4.9	173.2*	165.9*
Cc1cc(=O)[nH]c(SCC(=O)c2ccccc2)c1C#N	-0.7	51.1*	-20.5	15.8	-2.3	0.1	31.1*	45.4*
CN(C)c1ccc(/C=C(\NC(=O)c2ccccc2)C(=O)NCc2cccnc2)cc1	-3.3	50.6*	.	39.1	-8.5	3.7	68.0*	83.7*
C=CCn1cc(/C=C/c2cc[n+](C)cc2)c2ccccc21	-2.5	46.0*	.	-8.2	6.5	-6.7	55.5*	59.2*
COc1cc(/C=C2\Oc3cc(O)ccc3C2=O)ccc1O	5.0	46.9*	.	13.0	-143.1	4.7	51.0*	59.3*
Cc1cccc(NC(=O)CCS(=O)(=O)c2cc3c(cc2Cl)NC(=O)CO3)c1	0.0	-4.1	.	38.2	1.5	-7.0	.	.
COc1ccc(-n2c(N)c(C(=O)NCc3ccco3)c3nc4ccccc4nc32)c(OC)c1	-1.1	39.2*	47.0	-23.9	-36.7	9.2	9.8	17.0
NC(=O)c1cccc(CC(=O)c2ccccc2)c1	23.1	74.5*	.	31.6	-7.3	6.7	8.2	12.9
CCN(CC)S(=O)(=O)c1ccc(N2CC(C(=O)N3Cc4ccccc4CC3C(N)=O)CC2=O)cc1 (centres undefined)	.	.	.	.	-6.4	.	.	.
CCN(CC)c1ccc(C=N/C(C#N)=C(\N)C#N)cc1	2.1	82.6*	-7.0	22.9	6.2	?	116.4*	121.0*
CC(=O)Nc1ccc(NC(=O)C(C)OC(=O)CCc2c[nH]c3ccccc23)cc1 (centres undefined)	0.4	-1.1	.	.	4.9	-4.2	.	.
CN1CCN(C(=O)/C(=C/c2ccc(N(C)C)cc2)NC(=O)c2ccccc2)CC1	7.2	44.9*	.	32.5	2.1	-5.1	48.2*	58.1*
CCCc1cc(C(=O)Nc2ccc(C(=O)c3ccc(C)cc3)cc2)n(C)n1	-4.4	-3.4	.	22.6	4.5	8.1	.	.
CNC(=O)/C(C#N)=C/c1c(N2CCCCCC2)nc2ccccn2c1=O	7.5	36.0*	.	32.7	-1.3	2.3	51.4*	60.2*

Source: PubChem BioAssay
